Test [1] can be described thus: qHTS assay for small molecule agonists of the p53 signaling pathway (AID 651631; calls by dose curve; note: nearly all actives have a fitted effect of over 15% in size; note: potency is the fitted concentration of half-maximal effect). Put shortly: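 Beta-lactamase reporter activity under p53 response elements was quantified in HCT-116 cells by FRET fluorescence, following 16 h incubation with test compounds at 37 °C and 2 h substrate development at room temperature.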
On the technique in general: Quantitative high-throughput screening tests each substance at several concentrations.

Test [2] can be described thus: qHTS assay for small molecules that induce genotoxicity in human embryonic kidney cells expressing luciferase-tagged ATAD5 (AID 651632). Note: nearly all actives have a fitted effect of over 15% in size. Note: potency is the fitted concentration of half-maximal effect. The essentials:
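Luminescence read-out: after 16 hr compound exposure at 37C, ATAD5-luciferase HEK293T cells received Amplite, 30 min RT, then CCD imaging. A rise in signal marks genotoxic stress.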

The nature of test [3]: qHTS assay for small molecules that induce genotoxicity in human embryonic kidney cells expressing luciferase-tagged ATAD5 - cell viability (AID 651634; calls by dose curve; note: nearly all actives have a fitted effect of over 25% in size). Put shortly: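 HEK293T ATAD5-luc cells, 2,000/well; compound 15.5 hr, 37C/5% CO2; CellTiter-Fluor 30 min, 37C; fluorescence read.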
The nature of test [4]: qHTS assay to test for compound auto fluorescence at 590 nm (red) in HepG2 cells (AID 720674). Put shortly: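 Seeding: 2,000 HepG2 cells/well, MEM/10% FBS, overnight 37 C. Dosing: compound vs DMSO. Incubation: 1 hr, 37 C, 5% CO2. Read: fluorescence 540 ex/590 em, Rose Bengal sodium as red reference.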
Test [5] can be described thus: qHTS assay to test for compound auto fluorescence at 535 nm (green) in HepG2 cells (AID 720675).
A short description of test [6]: qHTS assay to test for compound auto fluorescence at 460 nm (blue) in HEK293 cells (AID 720678). Put shortly:
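Intrinsic compound fluorescence is recorded in live HEK293 cultures after overnight incubation at 37C, 5% CO2, using excitation 405 nm and emission 460 nm. Values are referenced to triamterene.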

A short description of test [7]: qHTS assay to test for compound auto fluorescence at 590 nm (red) in HEK293 cells (AID 720679). Put shortly: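 Red autofluorescence, HEK293 cells: 2,000 cells/well; attach 4-5 hr 37C; add 23 nL cpd or DMSO; incubate o/n 37C 5% CO2; read Ex540/Em590; Rose Bengal sodium reference.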
A short description of test [8]: qHTS assay to test for compound auto fluorescence at 535 nm (green) in HEK293 cells (AID 720680).
Test [9] in a line: qHTS assay to test for compound auto fluorescence at 460 nm (blue) in HEK293 cell free culture (AID 720681). Put shortly: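 Compounds were added to cell-free DMEM with 10% FBS and fluorescence read directly. The blue channel used 405 nm excitation and 460 nm emission, with triamterene as the reference fluorophore.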
A short description of test [10]: qHTS assay to test for compound auto fluorescence at 535 nm (green) in HEK293 cell free culture (AID 720682). Put shortly:
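Each library compound, or DMSO control, is added by pintool to medium alone, comprising DMEM and 10% FBS. Emission at 535 nm following 485 nm excitation is quantified against fluorescein.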

Test [11] in a line: qHTS assay to test for compound auto fluorescence at 590 nm (red) in HEK293 cell free culture (AID 720683). Put shortly:
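Cell-free wells of DMEM with 10% FBS received compound, and intrinsic fluorescence was read at excitation/emission 540/590 nm. Values expressed as equivalence to Rose Bengal sodium.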

A short description of test [12]: qHTS assay to test for compound auto fluorescence at 590 nm (red) in HepG2 cell free culture (AID 720684). Put shortly:
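Auto fluorescence equivalency versus Rose Bengal sodium, red channel Ex/Em 540/590 nm; compounds in cell-free MEM/10% FBS; DMSO vehicle control.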

A short description of test [13]: qHTS assay to test for compound auto fluorescence at 460 nm (blue) in HepG2 cell free culture (AID 720685). Put shortly: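 Cell-free plates of MEM plus 10% FBS received 23 nL compound or DMSO vehicle; blue-channel (405/460 nm) intensity scored against triamterene as reference fluorophore.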
Test [14] can be described thus: qHTS assay to test for compound auto fluorescence at 535 nm (green) in HepG2 cell free culture (AID 720686).
The nature of test [15]: qHTS assay to test for compound auto fluorescence at 460 nm (blue) in HepG2 cells (AID 720687). Put shortly:
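HepG2 cells in MEM with 10% FBS, attached overnight at 37 C, were exposed to compound or DMSO for 1 hr at 37 C, 5% CO2. Blue fluorescence was read at 405/460 nm, with triamterene as reference fluorophore.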

In test [16] the target is Glucocorticoid receptor (Homo sapiens) (UniProt P04150). The experiment in a line: qHTS assay to identify small molecule agonists of the glucocorticoid receptor (GR) signaling pathway (AID 720691; active = well fitted activation curve with a large enough effect in the signal ratio in the repeat runs, not every such curve was filed as active; the % refers to the signal ratio). Put shortly:
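HeLa GR-bla reporter line; cells pre-incubated 4 h, compound in DMSO 18 h at 37 C; LiveBLAzer B/G FRET substrate 2 h RT; fluorescence intensity read-out.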

Test [17] is described as follows: qHTS assay for small molecule disruptors of the mitochondrial membrane potential - cell viability (AID 720634; calls by dose curve;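 note: human HepG2 liver cancer cells; series mostly up to about 83 µM; nearly all actives have a fitted effect of over 20% in size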). Put shortly:
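Luminescence from CellTiter-Glo (ATP content) gave viability in HepG2 cells, read in the same wells as the MMP dye assay after 1 hr compound exposure at 37 C.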

Test [18] in a line: qHTS assay for small molecule agonists of the p53 signaling pathway - cell viability (AID 651633; calls by dose curve;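 note: p53RE-bla HCT reporter cells with a stable beta-lactamase p53 reporter; series mostly up to about 83 µM; nearly all actives have a fitted effect of over 30% in size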). The essentials: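 p53RE-bla cells were treated with compound for 16 hours at 37 C. Cytotoxicity was then measured as CellTiter-Glo luminescence after 30 min at room temperature.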
A short description of test [19]: qHTS assay for small molecule disruptors of the mitochondrial membrane potential (AID 720635). The essentials: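 HepG2 cells exposed to compound 1 hr at 37C, then Mito-MPS dye 30 min. Ratio read of aggregate (540/590 nm) versus monomer (490/535 nm) fluorescence.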
For test [20], the target named is Glucocorticoid receptor (Homo sapiens) (UniProt P04150). The experiment in a line: qHTS assay to identify small molecule antagonists of the glucocorticoid receptor (GR) signaling pathway (AID 720692; active = well fitted inhibition curve with a large enough effect in the signal ratio in the repeat runs, not every such curve was filed as active; the % refers to the signal ratio). The essentials: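 Read-out: beta-lactamase FRET substrate fluorescence, 2 h at room temperature, in HeLa cells stably carrying a GRE-driven bla reporter. Compounds were co-incubated with 5 nM dexamethasone agonist (final) for 18 h at 37 C.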

A number with no mark means an inactive call. Inconclusive results are not listed. Activity calls are given as the source filed them. Unless noted, calls come from the whole dose curve; as a rule, active = well fitted curve in the direction sought with a large enough effect in the repeat runs; inconclusive = weak or mixed curves; inactive = no such curve, though single readings can be large; an effect the other way counts as inactive or inconclusive.

Glucocorticoid receptor (Homo sapiens), sequence (P04150 whole entry, looked up): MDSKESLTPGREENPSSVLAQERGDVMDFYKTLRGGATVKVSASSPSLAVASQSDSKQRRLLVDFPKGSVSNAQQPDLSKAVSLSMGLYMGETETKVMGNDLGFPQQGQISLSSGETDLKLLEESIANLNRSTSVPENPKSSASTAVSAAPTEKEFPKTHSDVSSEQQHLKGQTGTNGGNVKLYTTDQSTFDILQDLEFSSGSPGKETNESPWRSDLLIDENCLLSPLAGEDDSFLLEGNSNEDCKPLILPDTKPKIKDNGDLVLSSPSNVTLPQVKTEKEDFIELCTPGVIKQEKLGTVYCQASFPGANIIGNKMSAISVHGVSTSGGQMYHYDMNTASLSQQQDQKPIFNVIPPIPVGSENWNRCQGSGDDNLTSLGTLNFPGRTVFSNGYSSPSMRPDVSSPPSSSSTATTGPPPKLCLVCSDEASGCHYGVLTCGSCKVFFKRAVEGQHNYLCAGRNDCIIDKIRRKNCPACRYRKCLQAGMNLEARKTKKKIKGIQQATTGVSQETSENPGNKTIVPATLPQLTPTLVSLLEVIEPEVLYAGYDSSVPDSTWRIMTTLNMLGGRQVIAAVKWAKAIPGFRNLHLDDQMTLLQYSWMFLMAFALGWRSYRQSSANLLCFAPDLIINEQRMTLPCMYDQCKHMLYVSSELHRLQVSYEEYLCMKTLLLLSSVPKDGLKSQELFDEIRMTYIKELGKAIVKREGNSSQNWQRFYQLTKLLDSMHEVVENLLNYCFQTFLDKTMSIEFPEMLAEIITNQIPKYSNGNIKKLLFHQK

Turning to `Cc1nc(-c2ccc(OCC(C)C)c(C#N)c2)sc1C(=O)O`, the Potency result in test [1], in test [3], in test [6], in test [9], in test [13] and in test [15] was “inactive” throughout. In addition, the Potency entry in test [16] was “inactive”. Further, in [2], the Potency was 0.15 µM (active). Moreover, the call in test [4], in [5], in [7], in [8], in test [10] and in test [11] was inactive. Moreover, the call in [12] and in test [14] was inactive.

On to `Cc1c(C)n(CCN(C)C)c2ccc(C(=O)OCCN(C)C)cc12`, for which the Potency in test [1] is 26.6 µM (active). Further, the Potency result in [2], in test [3], in [17], in [6], in test [9] and in [13] was “inactive” in each case. In addition, the Potency entry in test [15] was “inactive”. Also, the molecule was classed as inactive in test [4], in test [5], in [7], in [8], in test [10] and in test [11]. In addition, the call in test [12] and in [14] was inactive.

In the case of `CCCCCC[C@@H](CCC)C(=O)O`, the Potency entry in [2], in test [18], in [3], in test [17], in [19] and in [6] was “inactive” each time. Also, the Potency result in test [9], in test [13] and in test [15] was “inactive” throughout. For the same molecule, the molecule was called inactive in test [4], in [5], in test [7], in test [8], in test [10] and in test [11]. For the same molecule, the result in test [12] and in test [14] was inactive.

For the molecule `CC1=CC(C)C(C=O)C(C)C1` (configuration not stated), the Potency result in test [1], in test [2], in test [3], in test [17], in test [19] and in test [6] was “inactive” in each case. Besides, the Potency result in [9], in [13], in [15], in test [16] and in test [20] was “inactive” each time. For the same molecule, the call in test [4], in test [5], in [7], in test [8], in test [10] and in test [11] was inactive. For the same molecule, the result in test [12] and in [14] was inactive.

Regarding `CC(O)CN(CCCN(C)C)CCCN(C)C` (configuration not stated), the Potency result in [2], in test [18], in [3], in [17], in [19] and in test [6] was “inactive” throughout. In addition, the Potency result in test [9], in test [13], in test [15] and in [16] was “inactive” throughout. Moreover, the result in test [4], in test [5], in [7], in [8], in test [10] and in [11] was inactive. The molecule was classed as inactive in test [12] and in [14].

With `O=C(O)/C=C/c1ccc(/C=C/C(=O)O)cc1`, the Potency entry in [1], in [2], in test [3], in test [17], in test [19] and in test [6] was “inactive” in each case. Besides, the Potency entry in [9], in test [13], in test [15], in [16] and in test [20] was “inactive” throughout. In addition, the outcome in test [4], in [5], in test [7], in [8], in test [10] and in test [11] was inactive. Also, the call in [12] and in [14] was inactive.

On to `NC1CCN(c2cccc(Cl)n2)CC1`, for which the Potency entry in test [2], in test [18], in test [3], in [17], in [19] and in test [6] was “inactive” in each case. Also, the Potency result in test [9], in test [13], in test [15], in [16] and in test [20] was “inactive” throughout. For the same molecule, the result in test [4], in test [5], in test [7], in test [8], in test [10] and in test [11] was inactive. The result in test [12] and in test [14] was inactive.

For the molecule `C[C@H]1O[C@@H](n2cc(F)c(=O)[nH]c2=O)[C@H](O)[C@@H]1O`, the Potency in [1] is 21.1 µM (active). Also, the Potency entry in [2], in test [3], in test [17], in test [6], in [9] and in test [13] was “inactive” each time. The Potency result in test [15], in test [16] and in test [20] was “inactive” each time. Also, the call in test [4], in test [5], in [7], in test [8], in [10] and in [11] was inactive. Also, the result in test [12] and in test [14] was inactive.

These data come from PubChem BioAssay (Tox21).
